# High-throughput results (PubChem)
# Rows were chosen to be rich in hits. Some 9.5% of all compounds tested hit in one or more screens of this group.
# SARS PLP yeast: SARS-CoV PLP inhibition in yeast | Potency, µM (titrated, usually from 32.9 µM), for the others: top-dose activity, positive = growth rescue, actives largely listed as activators | S. cerevisiae expressing SARS-CoV PLpro, growth rescue | 330,000 compounds, 0.19% hits | AID 485353; calls by dose curve; further: 0% is about no effect; nearly all actives have a fitted effect of over 55% in size
# Pf growth 96h: P. falciparum growth inhibition at 96 hours | 320,000 compounds, 6.9% hits | P. falciparum luciferase reporter growth, 96 h | Potency, µM (titrated, usually from 28.7 µM), for inactives: at the highest dose activity change, negative = inhibition, hits mostly inhibitors; further: on the % scale 0 is the no-effect control and ±100 the full control effect
#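 Compounds incubated with erythrocytes infected by luciferase-expressing P. falciparum (2% hematocrit, 0.05% parasitemia final) for 96 hours, 37 C in 5% CO2. Growth inhibition scored as decreased luciferase luminescence.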
# Pf growth 48h: inhibits P. falciparum growth in the first generation, 48 h | P. falciparum luciferase growth in erythrocytes, 48 h | Potency, µM (highest dose often 28.7 µM), for the others: at the highest dose activity change, negative = inhibition, usual class: inhibitors | 310,000 compounds, 5.9% hits | AID 504832; further: on the % scale 0 is the no-effect control and ±100 the full control effect
#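 Cell-based growth assay: transgenic P. falciparum expressing firefly luciferase, cultured in red cells within RPMI 1640 containing 0.5% w/v Albumax, 24 mM bicarbonate and gentamycin. A drop in luciferase activity indicates inhibition.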
# NS1 function inh: influenza NS1 inhibition. Potency, µM (series often up to 46.1 µM), inactives show at the top dose activity, positive = more growth. 270,000 compounds, 0.4% hits. AID 2326; calls by dose curve; further: actives are rising curves; nearly all actives have a fitted effect of over 50% in size
#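 In this qHTS, NS1 from influenza A is expressed in budding yeast, where it slows growth. Cells are switched from glucose to 2% galactose medium (pH 6.0, -URA), treated with compound, and growth recovery is read at OD600.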
# RE007 growth inh: less growth of the S. pombe RE007 Vpr strain; 360,000 compounds, 0.21% hits; Potency, µM (series often up to 92.2 µM), for inactives: at the highest dose activity change, negative = less growth, most hits filed as inhibitors; AID 651644; S. pombe RE007 Vpr strain, BacTiter-Glo ATP luminescence, 24 h; active means well fitted falling curve with a large enough effect; inconclusive means small, poorly fitted or top-dose-only effect; inactive means no such curve, though single readings can be large or run the other way; further: on the % scale 0 is the no-effect control and ±100 the full control effect; nearly all actives have a fitted effect of over 50% in size
#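 Fission yeast RE007 carrying one integrated HIV-1 vpr copy, seeded at OD 0.01 in PMG+AL medium with 23 nL pinned compound. Grown 24 h at 30 degrees; viability read by BacTiter-Glo luminescence after 5 min.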
# * marks the source's active call; other numbers are inactive results; ? = inconclusive; nt = not tested or not shown. Unless noted, the call rests on the fitted dose curve; in most records, active means well fitted inhibition curve with a large enough effect; inconclusive means small, poorly fitted or top-dose-only effect, or another doubt; inactive means no such curve, though single readings can be large or run the other way. Potency means the concentration at half of the fitted maximal effect.
SMILES,SARS PLP yeast,Pf growth 96h,Pf growth 48h,NS1 function inh,RE007 growth inh
COc1cccc(-c2nc(CS(=O)(=O)CC(=O)NCCc3ccc(OC)cc3OC)c(C)o2)c1,1%,5%,?,-8%,18%
COc1ccc(C(=O)Oc2cccc3cccnc23)cc1[N+](=O)[O-],-6%,22%,-24%,-43%,63µM*
CC(=O)c1cccc(N(C(=O)CNC(=O)c2ccco2)C(C(=O)NC2CCCC2)c2ccncc2)c1 (stereo not given),-6%,16%,6%,1%,-14%
CCCCNC(=O)C[C@@H]1C[C@@]2(C(=O)OCC)CCC=C2N(CCC2=CCCCC2)C1=O,nt,nt,nt,nt,1%
CC(CC(=O)Nc1ccc2c(c1)c(=O)n(C)n2-c1cccs1)c1ccccc1 (stereo not given),nt,nt,nt,nt,-15%
C/C(=N\NC(=O)c1cc2c(s1)CCC(C)C2)c1ccncc1 (stereo not given),-28%,9.3µM*,-24%,-3%,-10%
CCOC(=O)C(C(=O)OCC)C(=O)c1cccc2ccc3ccccc3c12,nt,nt,nt,nt,-20%
O=C(CN1C(=O)C2C3C=CC(C3)C2C1=O)OCC(=O)c1ccc(Cl)c([N+](=O)[O-])c1 (stereo not given),nt,nt,nt,nt,-1%
COc1ccc(NC(=O)c2c(-c3ccccc3)noc2C)c(OC)c1,-5%,?,nt,-10%,1%
Cc1ccc(C)c(N2CCN(C(=O)C3CCCN(c4ncnc5c4nc4n5CCCCC4)C3)CC2)c1 (stereo not given),-11%,?,9.3µM*,-49%,16%
O=C(NCCN1CCCC1)c1cc(-c2ccncc2)nc2ccc(S(=O)(=O)N3CCOCC3)cc12,3%,?,12µM*,1%,-9%
COc1ccc(OC)c(-n2c(SCC(=O)NCc3ccco3)nnc2-c2c[nH]c3ccccc23)c1,-8%,2.6µM*,nt,-101%,3%
Cc1cc(C)c(NC(=O)C[C@H](CC(=O)O)c2cccc3ccccc23)c(C(=O)N2CCC3(CCCC3)CC2)c1,nt,?,?,10µM*,nt
Cc1ccc(S(=O)(=O)n2nc(OC(=O)c3ccccc3F)cc2N)cc1,0%,12µM*,10%,0%,-4%
O=C(CN1c2cccc3cccc(c23)S1(=O)=O)N1CCN(c2ccccc2)CC1,2%,nt,nt,nt,7%
CCOC(=O)CC(=O)CSc1ccc2nnc(-c3ccc(F)cc3)n2n1,5%,nt,?,17%,-5%
Cc1ccc(S(=O)(=O)Nc2cc(C(C(=O)OC(C)C)C(=O)C(F)(F)F)c(O)c3ccccc23)c(C)c1 (stereo not given),-66%,5.2µM*,13µM*,16%,-6%
Cc1ccc(-c2csc(NCCn3c(-c4ccncc4)nc4ccccc43)n2)cc1,-12%,0%,-4%,13%,5%
CN1CCN(C(=S)NC(=O)c2ccc(C(C)(C)C)cc2)CC1,9%,-20%,-14%,-13%,6%
CNC(=O)C(N)CSC(C)C1=C(C)c2cc3[n-]c(cc4nc(cc5[n-]c(cc1n2)c(C)c5CCC(=O)O)C(CCC(=O)O)=C4C)c(C)c3C(C)SCC(N)C(=O)NC.[Fe+2] (stereo not given),nt,?,-41%,nt,nt
CCCCCOC(=O)Nc1nc(=O)n(C2O[C@H](C)[C@@H](O)[C@@H]2O)cc1F (stereo not given in full),nt,?,-29%,nt,nt
CCOC(=O)c1c(S(=O)(=O)NCC(=O)Nc2ccccc2OC)c(C)n(C)c1C,?,-7%,3%,3%,-9%
CN(C)S(=O)(=O)c1ccc(C(=O)N2CCN(S(=O)(=O)c3cccs3)CC2)cc1,4%,-19%,-20%,nt,4%
CCN(CC)S(=O)(=O)c1ccc(Cl)c(C(=O)NCC2CCCO2)c1 (stereo not given),19%,10µM*,-5%,1%,7%
CN(C(=O)C1CCC(CNS(=O)(=O)c2cccc3cccnc23)CC1)C1CCCCC1 (stereo not given),-5%,?,?,7%,7%
SMILES,SARS PLP yeast,Pf growth 96h,Pf growth 48h,NS1 function inh,RE007 growth inh
CCn1c(SCC(=O)Nc2cccc(F)c2)nc2c(c1=O)SC(C)C2 (stereo not given),10%,2.6µM*,4.1µM*,-97%,6%
COc1ccccc1-n1nnnc1SCC(=O)NC1CCCCC1,0%,-6%,25%,-4%,9%
OC(CNCCc1ccc(C(F)(F)F)cc1)COC(c1ccccc1)c1ccccc1 (stereo not given),-4%,3.7µM*,nt,6%,15%
FC(F)(F)C(F)(F)C(F)(F)C(F)(F)C(F)(F)C(F)(F)C(F)(F)C(F)(F)Br,nt,-9%,-10%,nt,nt
Cc1ccc(-c2[nH]ncc2C(=O)c2ccccc2C)c(O)c1,0%,?,?,-12%,11%
COC(=O)C1=C(c2ccc(OCc3ccccc3)cc2)C[C@@H]2CC[C@H]1N2C(=O)NCc1ccc(OC)cc1,nt,nt,nt,nt,-3%
Cc1ccc(S(=O)(=O)Oc2ccccc2C=C2C(=O)N(C)C(=O)N(C)C2=O)cc1,-10%,12µM*,-13%,-12%,4%
COC(=O)C1(Cc2cc(-c3ccc(Cl)cc3)no2)CCN(C(=O)OC(C)(C)C)CC1,-20%,65%,-8%,-67%,14%
COc1ccc(NC(=S)Nc2cccc(C)n2)cc1,0%,?,4.7µM*,0%,-12%
CCOC(=O)N1CCN(C(=O)c2cc(S(=O)(=O)N3CCCC3)cn2C)CC1,2%,-1%,48%,-8%,-6%
Cc1ccccc1Cn1c(CN2CCc3ccccc3C2)nc2c1c(=O)n(C)c(=O)n2C,-21%,?,13µM*,?,11%
COC(=O)Nc1ccc2c(c1)N(C(=O)CCN(C)C)c1ccccc1CC2,-7%,7.4µM*,-6%,-1%,4%
COc1ccc(NC(=O)N2CCCC(C(=O)NCCc3ccccc3)C2)cc1 (stereo not given),?,-16%,20%,-5%,-4%
O=C1CC(=C(c2ccccc2)c2ccccc2)C(=O)N1CCCCN1CCN(c2ccccc2)CC1,-3%,3.3µM*,nt,2%,-12%
CC[C@H](C)[C@@H](CNC)NC[C@@H](Cc1ccc(O)cc1)NCC(C)(C)C,-3%,13µM*,?,1%,-8%
Cc1ccc(S(=O)(=O)N2CCN(C(=O)COC(=O)CNC(=O)c3ccccc3F)CC2)c(C)c1,nt,nt,nt,nt,35%
Cc1c(NC(=O)c2cccnc2Cl)c(=O)n(-c2ccccc2)n1C,-1%,?,6%,3%,-7%
CCN1CCCC1CNC(=O)c1ccc2c(c1)N(Cc1ccccc1F)C(=O)c1ccccc1S2(=O)=O (stereo not given),20%,11%,9.3µM*,22%,-1%
CC1(C)C(=O)OC(c2cccc([N+](=O)[O-])c2)C2(CCCCC2)C1=O (stereo not given),1%,16%,?,?,16%
CC1=[N+](C)c2c(ccc3cccnc23)C1(C)C,-4%,45%,?,-3%,?
COc1ccc(C2CC(=O)Oc3c(C(CCN4CCOCC4)c4cc(OC)c(OC)c(OC)c4)c(OC)cc(OC)c32)cc1 (stereo not given),0%,?,9.3µM*,-9%,-11%
COc1ccc(COC(=O)c2ccc(S(=O)(=O)N3CCCCC3)cc2)cc1OC,4%,?,?,nt,-15%
Cc1ccc(C)c(NC(=O)CSc2nc3c(c(=O)n2C)SC(C)C3)c1 (stereo not given),-14%,?,?,-89%,16%
Cc1cc(-c2ccccc2)c2c(=O)n(-c3ccccc3)[nH]c2n1,16%,0.0037µM*,38%,25%,20%
O=C(COC(=O)C1CCN(S(=O)(=O)c2cccs2)CC1)Nc1ccc(F)cc1F,1%,17%,-2%,?,-5%
COc1ccccc1C1CCCN1Cc1nc(-c2ccc(C)s2)oc1C (stereo not given),-1%,5%,4.7µM*,1%,-13%
